This note sets out measurements from article PMC7862700, “An all-to-all approach to the identification of sequence-specific readers for epigenetic DNA modifications on cytosine”.

Holding throughout (assay): DAPPL (digital affinity profiling via proximity ligation, sequencing); 10 mM Tris-HCl pH 7.5, 50 mM NaCl, 1 mM DTT, 4% glycerol, room temperature, 30 min; GST-TFs on glutathione beads, 16-mer random dsDNA library, 0.1% formaldehyde crosslink after washing; high values mean tight binding
What all share (settings): protein: recombinant; tags: N-terminal GST; dsDNA, one strand shown

One test has as its target T1, FLI1 (Homo sapiens, UniProt Q01543 1-452).
T1 sequence: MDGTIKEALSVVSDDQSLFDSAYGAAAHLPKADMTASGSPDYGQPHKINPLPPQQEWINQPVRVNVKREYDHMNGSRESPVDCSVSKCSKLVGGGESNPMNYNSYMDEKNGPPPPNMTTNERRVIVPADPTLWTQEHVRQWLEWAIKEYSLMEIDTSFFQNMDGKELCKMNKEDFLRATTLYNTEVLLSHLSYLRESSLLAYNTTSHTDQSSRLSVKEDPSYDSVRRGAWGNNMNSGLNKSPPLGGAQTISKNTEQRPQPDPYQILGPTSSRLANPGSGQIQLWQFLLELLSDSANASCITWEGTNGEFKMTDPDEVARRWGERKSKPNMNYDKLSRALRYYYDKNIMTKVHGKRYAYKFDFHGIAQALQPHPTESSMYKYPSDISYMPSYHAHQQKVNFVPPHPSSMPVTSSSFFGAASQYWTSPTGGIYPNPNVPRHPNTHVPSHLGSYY
An outline of the steps:
(§1)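 After expression in yeast as GST fusions, human transcription factors were bound to glutathione beads, DNA-barcoded and mixed with a tag-only sample. The pools were incubated with 200 nmole of a 16-mer random double-stranded DNA library in Tris/NaCl/DTT/glycerol buffer (30 min, room temperature), washed and crosslinked with 0.1% formaldehyde. Proximity ligation with BsaI/T4 ligase ran for 1 h at 37 °C, before PCR amplification and sequencing on an Illumina NextSeq500. Binding signal is a hexamer's read frequency for a factor divided by its frequency for the tag-only sample.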

The next test concerns the target T2, ELK1 (Homo sapiens, UniProt P19419 1-428).
T2 sequence: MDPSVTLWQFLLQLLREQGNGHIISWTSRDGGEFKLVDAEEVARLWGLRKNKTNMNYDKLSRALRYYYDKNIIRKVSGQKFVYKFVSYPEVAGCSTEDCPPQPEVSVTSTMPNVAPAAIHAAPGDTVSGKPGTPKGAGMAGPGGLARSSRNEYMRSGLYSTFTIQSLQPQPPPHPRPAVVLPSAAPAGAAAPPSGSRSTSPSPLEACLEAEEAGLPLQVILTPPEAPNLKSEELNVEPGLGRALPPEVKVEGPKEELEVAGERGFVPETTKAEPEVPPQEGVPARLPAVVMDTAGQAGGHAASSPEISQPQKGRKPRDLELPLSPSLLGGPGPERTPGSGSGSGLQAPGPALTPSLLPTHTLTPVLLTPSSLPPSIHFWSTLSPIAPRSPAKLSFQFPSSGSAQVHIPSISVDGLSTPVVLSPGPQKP
The method, boiled down:
as §1

The target in another test is T3, GABPA (Homo sapiens, UniProt Q06546 1-454).
T3 sequence: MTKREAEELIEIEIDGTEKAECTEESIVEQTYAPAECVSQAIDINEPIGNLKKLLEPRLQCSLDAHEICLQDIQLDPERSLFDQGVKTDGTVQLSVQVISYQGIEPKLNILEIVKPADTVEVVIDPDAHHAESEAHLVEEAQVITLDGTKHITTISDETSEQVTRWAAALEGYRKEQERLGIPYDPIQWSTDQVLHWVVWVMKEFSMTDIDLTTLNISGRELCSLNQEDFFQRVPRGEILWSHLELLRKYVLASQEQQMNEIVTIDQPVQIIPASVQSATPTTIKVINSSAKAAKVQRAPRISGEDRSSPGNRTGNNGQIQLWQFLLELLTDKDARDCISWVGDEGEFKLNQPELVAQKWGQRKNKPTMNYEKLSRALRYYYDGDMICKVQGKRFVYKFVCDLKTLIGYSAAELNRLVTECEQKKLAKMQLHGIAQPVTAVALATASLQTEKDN
An outline of the steps:
as §1

For the next test, the target named is T4, ERG (Homo sapiens, UniProt P11308 1-479).
T4 sequence: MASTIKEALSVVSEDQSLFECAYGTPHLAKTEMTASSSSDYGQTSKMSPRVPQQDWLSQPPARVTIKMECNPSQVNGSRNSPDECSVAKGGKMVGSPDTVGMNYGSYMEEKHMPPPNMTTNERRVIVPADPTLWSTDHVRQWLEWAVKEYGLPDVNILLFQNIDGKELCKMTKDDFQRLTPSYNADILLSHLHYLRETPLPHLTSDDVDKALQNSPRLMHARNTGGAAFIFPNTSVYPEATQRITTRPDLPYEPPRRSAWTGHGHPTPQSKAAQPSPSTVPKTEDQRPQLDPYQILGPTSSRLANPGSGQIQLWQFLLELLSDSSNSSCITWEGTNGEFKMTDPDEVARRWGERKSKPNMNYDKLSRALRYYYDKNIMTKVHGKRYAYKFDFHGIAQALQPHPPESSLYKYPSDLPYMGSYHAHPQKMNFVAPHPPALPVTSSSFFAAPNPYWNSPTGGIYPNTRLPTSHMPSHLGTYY
The method, boiled down:
as §1

The target in the next test is ELF1 (Homo sapiens, UniProt P32519 1-619). An outline of the steps:
as §1

A further test addresses SPI1 (Homo sapiens, UniProt P17947 1-270). The method, boiled down: as §1
Another test concerns the target SPIB (Homo sapiens, UniProt Q01892 1-262). The method, boiled down: as §1
In the next test the target is T5, EHF (Homo sapiens, UniProt Q9NZC4 1-300).
T5 sequence: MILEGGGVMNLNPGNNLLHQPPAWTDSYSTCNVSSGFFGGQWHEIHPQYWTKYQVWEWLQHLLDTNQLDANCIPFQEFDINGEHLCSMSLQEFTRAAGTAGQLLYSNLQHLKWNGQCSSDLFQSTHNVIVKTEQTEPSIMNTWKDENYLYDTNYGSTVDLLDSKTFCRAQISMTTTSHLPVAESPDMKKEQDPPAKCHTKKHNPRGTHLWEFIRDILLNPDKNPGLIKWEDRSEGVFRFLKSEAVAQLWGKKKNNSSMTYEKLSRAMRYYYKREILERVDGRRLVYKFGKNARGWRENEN
An outline of the steps: as §1

A further test concerns the target T6, ELK3 (Homo sapiens, UniProt P41970 1-407).
T6 sequence: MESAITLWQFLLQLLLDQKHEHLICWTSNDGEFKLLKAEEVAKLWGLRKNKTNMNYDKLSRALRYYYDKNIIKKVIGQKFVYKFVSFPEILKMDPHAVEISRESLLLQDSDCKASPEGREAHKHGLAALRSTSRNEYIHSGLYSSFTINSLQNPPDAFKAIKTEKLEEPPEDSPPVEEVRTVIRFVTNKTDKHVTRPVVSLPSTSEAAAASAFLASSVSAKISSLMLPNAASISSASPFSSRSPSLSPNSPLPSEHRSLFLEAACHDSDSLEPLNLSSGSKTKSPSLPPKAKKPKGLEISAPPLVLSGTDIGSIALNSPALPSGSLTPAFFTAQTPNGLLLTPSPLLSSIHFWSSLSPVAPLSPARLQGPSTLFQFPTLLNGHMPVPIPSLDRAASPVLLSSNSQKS
The method, boiled down:
as §1

Sequence of ELF1 (P32519 whole entry): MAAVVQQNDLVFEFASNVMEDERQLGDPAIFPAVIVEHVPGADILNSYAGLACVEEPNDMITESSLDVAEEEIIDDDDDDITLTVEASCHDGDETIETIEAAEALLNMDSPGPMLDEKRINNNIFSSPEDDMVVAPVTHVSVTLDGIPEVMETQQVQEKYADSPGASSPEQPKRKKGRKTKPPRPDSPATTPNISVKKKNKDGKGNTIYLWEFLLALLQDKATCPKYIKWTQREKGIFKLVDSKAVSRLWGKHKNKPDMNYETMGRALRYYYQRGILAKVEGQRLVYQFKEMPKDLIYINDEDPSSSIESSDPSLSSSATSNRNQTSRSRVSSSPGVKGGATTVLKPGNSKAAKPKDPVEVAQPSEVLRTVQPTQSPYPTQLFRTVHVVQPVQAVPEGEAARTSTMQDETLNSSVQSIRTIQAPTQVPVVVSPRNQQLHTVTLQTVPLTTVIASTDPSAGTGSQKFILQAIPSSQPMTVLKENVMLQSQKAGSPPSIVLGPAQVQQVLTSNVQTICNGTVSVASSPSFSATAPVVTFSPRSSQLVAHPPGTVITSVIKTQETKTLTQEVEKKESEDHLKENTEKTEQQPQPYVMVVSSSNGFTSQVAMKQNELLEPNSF
Sequence of SPIB (Q01892 whole entry): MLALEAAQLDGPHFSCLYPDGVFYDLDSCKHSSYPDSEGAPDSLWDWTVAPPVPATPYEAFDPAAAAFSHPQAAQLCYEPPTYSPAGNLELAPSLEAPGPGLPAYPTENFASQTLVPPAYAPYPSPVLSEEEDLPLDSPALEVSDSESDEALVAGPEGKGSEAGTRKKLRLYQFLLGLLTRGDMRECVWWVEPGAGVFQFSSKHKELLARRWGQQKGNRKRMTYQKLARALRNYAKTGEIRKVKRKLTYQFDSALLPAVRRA

Turning to AATGGA, the binding signal with FLI1 was 1.01 fold enrichment (6-mer frequency, TF over GST control); in the test with ELK1, 1.01 fold enrichment (6-mer frequency, TF over GST control); with GABPA it was 1.01 fold enrichment (6-mer frequency, TF over GST control); in the test with ERG, 1.06 fold enrichment (6-mer frequency, TF over GST control); in the test with ELF1 it was 1.03 fold enrichment (6-mer frequency, TF over GST control); with SPI1 it was 1.06 fold enrichment (6-mer frequency, TF over GST control). In addition, the binding signal with SPIB is 1.06 fold enrichment (6-mer frequency, TF over GST control).

Take GGGCTA: the binding signal in the test with FLI1 is 1.1 fold enrichment (6-mer frequency, TF over GST control); with ELK1 it was 1.05 fold enrichment (6-mer frequency, TF over GST control); in the test with GABPA, 1.08 fold enrichment (6-mer frequency, TF over GST control); in the test with ERG, 1.16 fold enrichment (6-mer frequency, TF over GST control); with ELF1, 1.16 fold enrichment (6-mer frequency, TF over GST control); with EHF it was 1.18 fold enrichment (6-mer frequency, TF over GST control). Further, the binding signal is 1.15 fold enrichment (6-mer frequency, TF over GST control) with SPIB and 1.06 fold enrichment (6-mer frequency, TF over GST control) with ELK3.

As to CACCTC, the binding signal with FLI1 is 1.12 fold enrichment (6-mer frequency, TF over GST control); in the test with ELK1 it was 1.15 fold enrichment (6-mer frequency, TF over GST control); with GABPA, 1.2 fold enrichment (6-mer frequency, TF over GST control); with ERG, 1.17 fold enrichment (6-mer frequency, TF over GST control); with ELF1 it was 1.2 fold enrichment (6-mer frequency, TF over GST control); with EHF, 1.27 fold enrichment (6-mer frequency, TF over GST control). For the same sequence, the binding signal is 1.1 fold enrichment (6-mer frequency, TF over GST control) in the test with SPIB and 1.09 fold enrichment (6-mer frequency, TF over GST control) with ELK3.

For TACCTG, the binding signal was 1.13 fold enrichment (6-mer frequency, TF over GST control) with FLI1; 1.21 fold enrichment (6-mer frequency, TF over GST control) with ELK1; 1.12 fold enrichment (6-mer frequency, TF over GST control) with GABPA; 1.17 fold enrichment (6-mer frequency, TF over GST control) with ERG; 1.09 fold enrichment (6-mer frequency, TF over GST control) with ELF1; 1.16 fold enrichment (6-mer frequency, TF over GST control) in the test with EHF. Moreover, the binding signal in the test with SPIB was 1.25 fold enrichment (6-mer frequency, TF over GST control); in the test with ELK3 it was 1.15 fold enrichment (6-mer frequency, TF over GST control).

For AGGTAT, the binding signal was 1.06 fold enrichment (6-mer frequency, TF over GST control) with FLI1; 1.06 fold enrichment (6-mer frequency, TF over GST control) with ELK1; 1.07 fold enrichment (6-mer frequency, TF over GST control) with GABPA; 1.04 fold enrichment (6-mer frequency, TF over GST control) with ERG; 1.04 fold enrichment (6-mer frequency, TF over GST control) with ELF1; 1.04 fold enrichment (6-mer frequency, TF over GST control) with SPI1. In addition, in the test with SPIB, the binding signal was 1 fold enrichment (6-mer frequency, TF over GST control).

As to TGTGTT, the binding signal with FLI1 was 1.19 fold enrichment (6-mer frequency, TF over GST control); in the test with ELK1, 1.1 fold enrichment (6-mer frequency, TF over GST control); with GABPA, 1.06 fold enrichment (6-mer frequency, TF over GST control); with ERG it was 1.03 fold enrichment (6-mer frequency, TF over GST control); with ELF1 it was 1.03 fold enrichment (6-mer frequency, TF over GST control); with EHF, 1.09 fold enrichment (6-mer frequency, TF over GST control). In addition, in the test with ELK3, the binding signal is 1.26 fold enrichment (6-mer frequency, TF over GST control).

For GCGCCC, the binding signal with FLI1 is 1.07 fold enrichment (6-mer frequency, TF over GST control); with ELK1, 1.1 fold enrichment (6-mer frequency, TF over GST control); with GABPA it was 1.11 fold enrichment (6-mer frequency, TF over GST control); in the test with ERG, 1.13 fold enrichment (6-mer frequency, TF over GST control); with ELF1 it was 1.11 fold enrichment (6-mer frequency, TF over GST control); in the test with EHF it was 1.03 fold enrichment (6-mer frequency, TF over GST control). The binding signal in the test with SPIB was 1.09 fold enrichment (6-mer frequency, TF over GST control); with ELK3, 1.18 fold enrichment (6-mer frequency, TF over GST control).

As to CGCTTG, the binding signal is 1.1 fold enrichment (6-mer frequency, TF over GST control) with FLI1; 1.14 fold enrichment (6-mer frequency, TF over GST control) in the test with ELK1; 1.09 fold enrichment (6-mer frequency, TF over GST control) with GABPA; 1.05 fold enrichment (6-mer frequency, TF over GST control) with ERG; 1.07 fold enrichment (6-mer frequency, TF over GST control) with ELF1; 1.04 fold enrichment (6-mer frequency, TF over GST control) with EHF. Also, the binding signal is 1.25 fold enrichment (6-mer frequency, TF over GST control) with SPIB and 1.07 fold enrichment (6-mer frequency, TF over GST control) with ELK3.

As for CAACGA, the binding signal in the test with FLI1 was 1.05 fold enrichment (6-mer frequency, TF over GST control); with ELK1, 1.08 fold enrichment (6-mer frequency, TF over GST control); with GABPA, 1.08 fold enrichment (6-mer frequency, TF over GST control); with ERG it was 1.07 fold enrichment (6-mer frequency, TF over GST control); with ELF1, 1.1 fold enrichment (6-mer frequency, TF over GST control); with EHF it was 1.01 fold enrichment (6-mer frequency, TF over GST control). The binding signal was 1.03 fold enrichment (6-mer frequency, TF over GST control) with SPIB and 1.09 fold enrichment (6-mer frequency, TF over GST control) with ELK3.
